The panel holds about 83,000 compounds, 20% with a hit somewhere; the sample as a whole holds those more often.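 Treatment: one concentration, 48 hours, 96-well format. Scoring: percent growth, with anything below 10 considered active.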 Unmarked numbers belong to inactive results. The source made the active and inactive calls.

The assay has as its system MDA-MB-468 breast. Nature of the assay: NCI-60 one-dose screen, 48 h (100 = growth as untreated, 0 = no growth, -100 = all killed). The conditions noted are these: 10 µM unless noted.
On to `O=C(CCCCCCN1CC(=O)N2[C@@H](c3cccs3)c3[nH]c4ccccc4c3C[C@H]2C1=O)NO`, for which the growth is 41.6%.

Take `COc1cc(/C=C\C(=O)O)ccc1OCc1ccccc1`: the growth was 92.5%.

As for `CC1=C(/C=C/C(C)=C/C=C(C(=O)O)\C(C)=C\C(=O)O)C(C)(C)CCC1`, the growth is 109%.

With `COC(=O)c1c(C)nc(C)c2c1C(=O)C=C(NCc1ccccc1)C2=O`, the growth was 53.9%.

`O=C(NN1C(=O)CSC1c1cccc([N+](=O)[O-])c1)c1ccc(NC(=O)c2ccccn2)cc1` (stereo not given): the growth was 98.8%.

For the molecule `COc1cc(OC)c(C(=O)/C=C/c2cc3c(cc2OCc2ccccc2)OC(C)(C)CC3)cc1CC=C(C)C`, the growth was 26.2%.

On to `Cc1nc([P+](c2ccccc2)(c2ccccc2)c2ccccc2)c(N2CCCCC2)o1`, for which the growth was 0.108% (active).

`C#CC[C@@H]1C[C@]2(C)[C@H]3CC[C@@H]4[C@H]5C(C(=C)C)CC[C@]5(C(=O)NCCCCN)CC[C@@]4(C)[C@]3(C)CC[C@H]2C(C)(C)[C@H]1OC(C)=O` (stereo not given in full): the growth is -53.7% (active).

As to `COc1ccc(C(=O)CSc2nc(-c3cc(OC)ccc3OC)cc(-c3ccc(OC)cc3)c2C#N)cc1`, the growth was 105%.

`COc1nc2ccccc2cc1-c1nc2c(cnn2-c2ccccc2)c(=O)[nH]1`: the growth was 35.9%.

Turning to `C=CCn1c(C)nc2cc(Nc3nc(N4CCCC4)nc4ccccc34)ccc21`, the growth is 105%.

On to `C=C1C(=O)O[C@H]2[C@H]1CC/C(COC(=O)NCc1ccc(Cn3c(=O)sn(-c4ccc(C#N)cc4)c3=O)cc1)=C\CC[C@@]1(C)O[C@@H]21`, for which the growth is 7.72% (active).

Take `CCNc1nc(S(=O)(=O)CC)nc2ccccc12`: the growth was 76.4%.

For `Clc1ccc(Nc2ncnc3c2sc2ncccc23)cc1`, the growth was 23%.

For `COc1ccc(C2=NOC(CC(=O)N(CCO)CCO)C2)cc1OC1CCCC1` (stereo not given), the growth was 90.2%.

For the molecule `CC1=NOCC(=O)N1`, the growth was 95.9%.

For `Clc1cc(Cl)c(Cl)nn1`, the growth is 102%.

Turning to `CCNc1nc(C(F)(F)F)nc2c1sc(=S)n2-c1ccccc1`, the growth was 81.6%.

As for `COc1ccc(/C=C(\C#N)n2nnc3ccccc32)cc1`, the growth was 4.67% (active).

With `COc1cc([C@H](C)c2ccc3ccccc3c2)cc(OC)c1OC`, the growth was 47.3%.

For the molecule `CC[C@H](C)[C@H](N)C(=O)O`, the growth is 99.9%.

Take `N#C/C(=C\c1ccc2c(c1)OCO2)c1ccccc1`: the growth is 24.8%.

Take `C=C1C(=O)O[C@H]2[C@H]1CC/C(COC(=O)CCC(=O)NCCOCCOCC(=O)Nc1ccc(OC)c(C(N)=O)c1O)=C\CC[C@@]1(C)O[C@@H]21`: the growth was -17.5% (active).

Turning to `COc1ccc(-c2c3c(nn2-c2ccc(N)cc2)CCc2cnoc2-3)cc1OC`, the growth is 92.8%.

For `O=C(c1c[nH]c(=O)c(-c2ccccc2)c1)c1ccccc1O`, the growth was 80.8%.

Regarding `O=C(Nc1cc(C(F)(F)F)cc(C(F)(F)F)c1)Nc1ccc2oc(=O)ccc2c1`, the growth was -5.53% (active).

With `Cc1ccc(Cc2cnc(NC(=O)CN3C(=O)/C(=C\c4ccccc4)SC3=S)s2)cc1`, the growth was 105%.

In the case of `O=C(Oc1ccccc1)c1ccccc1Cl`, the growth is 102%.

As for `O=C(CCc1nnc(CN(c2ccccc2)c2ccccc2)o1)c1nc2ccccc2[nH]1`, the growth was 89.1%.

As for `C=CCOC(=O)C1=C(C)NC(=O)NC1c1c(Cl)n(C)c2ccccc12` (stereo not given), the growth is 106%.

For the molecule `O=C(c1ccc(O)cc1)[C@@H]1[C@@H]2CCCN2[C@@]2(C(=O)N(C(=O)c3ccc(F)cc3)c3ccccc32)[C@H]1c1ccc(F)cc1`, the growth is 92.4%.

Regarding `CC(=O)c1cccc(NS(=O)(=O)c2ccc(C)cc2)c1`, the growth was 77.3%.

Consider `C#Cc1nc(/C=C/C(=O)c2nccn2C)cs1`, for which the growth is -28.5% (active).

In the case of `CCCC1=NNC(=O)C1`, the growth is 115%.

On to `NC(N)=NS(=O)(=O)c1ccc(N=Nc2c(N)nn(-c3ccc([N+](=O)[O-])cc3[N+](=O)[O-])c2N)cc1`, for which the growth was 106%.

For `N#CC(=Nc1cccc(F)c1)C1=C(O)c2ccccc2C1=O`, the growth was 75.2%.

In the case of `CN(C)c1ccc(/C=N\Nc2cc(=O)[nH]c3ccc(Cl)cc23)cc1`, the growth was 107%.

For `C=C1C(=O)O[C@H]2[C@H]1CC/C(Cn1cc(-c3ccc(OC)cc3)nn1)=C\CC[C@@]1(C)O[C@@H]21`, the growth is -42.8% (active).

In the case of `CCN1CCN(C(=S)SCC(=O)Nc2nc3ccc(C)cc3s2)CC1`, the growth was 104%.

For the molecule `COc1ccc(C2C3=C(COC3=O)N(CCO)c3cc4c(cc32)OCCO4)cc1OC` (stereo not given), the growth was -32.1% (active).

(Values after PubChem BioAssay (NCI).)
